From PubChem BioAssay
Sampled rows, rich in hits. Any-hit rate of the full collection: about 2.4%.
Abeta rescue: compounds reversing amyloid beta toxicity in yeast; yeast expressing A-beta42, growth rescue, OD600, 48 h; response scale: 0% DMSO, 100% iron-clioquinol control; Potency, µM (top dose mostly 46.1 µM), most hits filed as activators; hit rate 0.063% among 410,000; also: nearly all actives have a fitted effect of over 55% in size
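Yeast A-beta toxicity model in growth medium with pinned compounds, 48 h at 30 C; growth read as absorbance at 600 nm. Normalized to FeCl3/clioquinol equimolar mix (positive) and DMSO (negative).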
TDP43 rescue: TDP-43 toxicity inhibition in yeast | TDP-43 expressing yeast growth rescue, BacTiter-Glo, 24 h | Potency, µM (series often up to 46.1 µM), most hits filed as activators | hit rate 1.8% among 410,000 | AID 652104; also: nearly all actives have a fitted effect of over 50% in size
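Growth rescue of TDP-43-toxic yeast measured as ATP luminescence (BacTiter-Glo). Cells grown to mid-log in raffinose, induced in galactose at OD600=0.02, exposed to compound 24 hr at 30 deg C.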
FUS suppressor: FUS proteinopathy suppression in yeast. Potency, µM (series often up to 76.6 µM), most hits filed as activators. S. cerevisiae FUS-expressing, growth rescue, OD600, 24 h. hit rate 0.24% among 390,000; also: nearly all actives have a fitted effect of over 55% in size
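Restored growth of FUS-toxic S. cerevisiae, read as 600 nm absorbance after 24 h at 30C in galactose medium (starting OD 0.005). Controls CP55940 and DMSO.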
aSyn rescue: inhibitors of alpha-synuclein toxicity in yeast. Yeast expressing alpha-synuclein, growth rescue, BacTiter-Glo, 24 h. Potency, µM (highest dose often 46.1 µM), most hits filed as activators. hit rate 0.14% among 370,000. AID 652106; also: nearly all actives have a fitted effect of over 65% in size
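Rescue of yeast growth: cells expressing toxic alpha-synuclein, induced in galactose at OD600 0.02, incubated with compound 24 h at 30 C. ATP luminescence quantified growth; inhibitors of toxicity appear as activators.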
AT treatment: candidate therapy for ataxia-telangiectasia; F2112 A-T fibroblasts, KAP-1 phosphorylation AlphaLISA; neocarzinostatin DNA damage 30 min before lysis; Potency, µM (titrated, usually from 57.5 µM), usual class: activators; hit rate 0.19% among 320,000; also: nearly all actives have a fitted effect of over 45% in size
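hTERT-immortalized A-T patient fibroblasts (F2112), 500 cells/well in OPTI-MEM, 1% FBS, got compounds for 60 min, then NCS for 30 min at 37C. Lysates were then assayed for phospho-KAP-1 by AlphaLISA (anti-pKAP1 donor, anti-KAP1 acceptor beads), 6 hr at 25C.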
Mito fusion act: inhibitors of mitochondrial division or activators of mitochondrial fusion; S. cerevisiae fusion-defective mutant growth rescue, CellTiterGlo 48 h; hit rate 0.23% among 320,000; Potency, µM (titrated, usually from 46.1 µM), usual class: activators; also: nearly all actives have a fitted effect of over 45% in size
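Compounds are tested for their ability to restore growth of mitochondrial fusion-defective yeast strains at non-permissive 37C in YPEG medium over 48 hours. Viability is quantified by luciferase luminescence.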
Each line names hits and unclear results; the compound was inactive in the other large screens. Calls follow the shape of the dose curve; as a rule, active = well fitted curve in the direction sought with a large enough effect; inconclusive = small, poorly fitted or top-dose-only effect, or another doubt; inactive = no such curve, though single readings can be large; an effect the other way counts as inactive or inconclusive.

COc1cccc(C(C)(O)c2nc(-c3ccc(C)c(C)c3)cs2)c1 (stereo not drawn)	TDP43 rescue 14µM (no result: AT treatment, Mito fusion act)
O=C(NCC(c1ccccc1)c1ccccc1)[C@H](Cc1ccccc1)NC1(C(=O)NC2CCCCC2)CCOCC1	none (no result: Abeta rescue, TDP43 rescue, aSyn rescue, AT treatment, Mito fusion act)
CCN(CC)C(=O)c1cccc(-c2csc(C(C)(O)c3ccccc3)n2)c1 (stereo not drawn)	none (no result: AT treatment, Mito fusion act)
CC(C)CC(O)(CC(C)C)c1cn(C(=O)N(c2ccccc2)c2ccccc2)nn1	none (no result: Abeta rescue, TDP43 rescue, aSyn rescue, AT treatment, Mito fusion act)
CC(O)(c1cccc(F)c1)c1nc(-c2ccccc2)cs1 (stereo not drawn)	none (no result: AT treatment, Mito fusion act)
CC(C)(C)C1CCc2sc(C(=O)NNC(=O)CCl)cc2C1 (stereo not drawn)	TDP43 rescue 13µM
O=C(NCc1ccc(C(=O)NC2CCCC2)cc1)c1cccc(Br)c1	none (no result: Abeta rescue, TDP43 rescue, aSyn rescue, AT treatment, Mito fusion act)
O=C(NCc1ccccc1Cl)c1cc2ccccc2o1	TDP43 rescue 11.2µM (no result: aSyn rescue, AT treatment, Mito fusion act)
CCOC(=O)/C(=C\c1ccc(Cl)cc1)c1nc2sc(C)c(C)c2c(=O)[nH]1	TDP43 rescue 18µM, AT treatment inconclusive
CC(=O)Nc1ccc(C(CCCc2ccccc2)C2=CCCCC2)cc1 (stereo not drawn)	none (no result: Abeta rescue, TDP43 rescue, aSyn rescue, AT treatment, Mito fusion act)
O=C1CC(c2ccc(Br)cc2)c2c(ccc3ccccc23)N1 (stereo not drawn)	TDP43 rescue 35µM (no result: aSyn rescue, AT treatment, Mito fusion act)
COc1ccc(NC(=O)CCl)cn1	none (no result: Abeta rescue, TDP43 rescue, FUS suppressor, aSyn rescue)
CN(C)S(=O)(=O)c1cccc(C(=O)N/N=C\c2cccc(C#N)c2)c1	none (no result: Abeta rescue, TDP43 rescue, aSyn rescue, AT treatment, Mito fusion act)
COc1ccc(-c2cc(C(=O)Nc3cccc(Cl)c3)no2)cc1	AT treatment 10µM
O=[N+]([O-])/C=C/c1cn(Cc2ccc(F)cc2)c2ccccc12	TDP43 rescue 12.6µM
COc1ccc(OC)c(Nc2nc(-c3sc(NC(=O)C(C)(C)C)nc3C)cs2)c1	FUS suppressor inconclusive
Cc1cccc(-n2cnc3cc(C(=O)NC4CCCCCC4)ccc32)c1	none (no result: TDP43 rescue, aSyn rescue, AT treatment, Mito fusion act)
COCCNC(=S)N1CCC2CC1c1cc(-c3ccc4c(c3)OCO4)ccc12 (stereo not drawn)	Abeta rescue inconclusive, TDP43 rescue 22µM, FUS suppressor inconclusive (no result: AT treatment, Mito fusion act)
Cc1nc(C)c(-c2csc(Nc3ccc(Cl)cn3)n2)s1	TDP43 rescue 13µM (no result: AT treatment, Mito fusion act)
COc1cccc(NC(=S)NC(Cc2ccccc2)c2ccccc2)c1 (stereo not drawn)	Abeta rescue inconclusive, TDP43 rescue 11µM (no result: AT treatment, Mito fusion act)
CCCCCSc1nc2c(c(=O)[nH]c(=O)n2C)n1CC	TDP43 rescue 13µM (no result: AT treatment, Mito fusion act)
CCOc1ccc(C2C=C(c3ccc(C)cc3)Nc3nnnn32)cc1 (stereo not drawn)	TDP43 rescue 22.4µM, FUS suppressor inconclusive
COc1ccc(OC)c(Nc2nc(-c3sc(C)nc3C)cs2)c1	TDP43 rescue 22µM
Cc1ccc(-c2ccc(=O)n(C(C)C(=O)Nc3ccccc3Cl)n2)cc1C (stereo not drawn)	none (no result: aSyn rescue, AT treatment, Mito fusion act)
COc1cc2c(NC3CCN(C)CC3)nc(N3CCCCC3)nc2cc1OCCCN(C)C	none (no result: Abeta rescue, TDP43 rescue, FUS suppressor, AT treatment, Mito fusion act)
CCOC(=O)c1c(C=O)c(C)n(Cc2ccc(Cl)cc2)c1C	TDP43 rescue 35µM, Mito fusion act inconclusive
CCCC(=O)OC12CCCN(C1)/C(=C/c1ccccc1)C2 (stereo not drawn)	none (no result: Abeta rescue, TDP43 rescue, aSyn rescue, AT treatment, Mito fusion act)
CC1CC(C)CN(CCCNC(=O)c2cn(C)c3ccc(S(=O)(=O)N4CCCC4)cc3c2=O)C1 (stereo not drawn)	AT treatment 40µM
O/N=C/c1ccn(-c2ccc(Br)cc2)c1	TDP43 rescue 14µM
O=c1c(Cl)c(N/N=C/c2ccc(Cl)cc2)cnn1-c1ccccc1	Mito fusion act 8.9µM
COc1cccc(NC(=S)NC(C)c2ccc(OC)c(OC)c2)c1 (stereo not drawn)	none
COc1cc(NC(=O)c2cc(-c3ccccc3Cl)on2)cc(OC)c1OC	TDP43 rescue 16µM
CCCCCSc1nc2c(c(=O)[nH]c(=O)n2C)n1C	none
O=C(OCCn1c(=S)sc2ccccc21)c1ccccc1	TDP43 rescue 11.2µM (no result: FUS suppressor, AT treatment, Mito fusion act)
N/C(=N\OC(=O)c1cccc(Cl)c1)c1cccnc1	TDP43 rescue inconclusive
COc1cccc(N2CCN(CC(=O)NCc3ccccc3C)CC2)c1	none (no result: Abeta rescue, TDP43 rescue, aSyn rescue, AT treatment, Mito fusion act)
